Measurements reported in PubChem BioAssay (Tox21).
Results filed as inconclusive are left out. The source made the active and inactive calls. Unless noted, calls follow the shape of the dose curve; as a rule, active = well fitted curve in the direction sought with a large enough effect in the repeat runs; inconclusive = weak or mixed curves; inactive = no such curve, though single readings can be large; an effect the other way counts as inactive or inconclusive.

Experiments:
[1] = A CellTox Green Cytotoxicity Assay to monitor cytotoxicity in HepG2 cells - 8 hour (AID 1224890); also: nearly all actives have a fitted effect of over 45% in size
Summary of the method: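 HepG2, 600 cells/well premixed w/ CellTox Green; 5 h settle, 37 C/5% CO2; pintool cpd add (DMSO); 37 C, 40 h; fluorescence read at 0, 8, 16, 24, 32, 40 h.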

[2] = qHTS assay to identify small molecule antagonists of the estrogen receptor alpha (ER-alpha) signaling pathway using the BG1 cell line in the presence of 0.1 nM 17-beta-estradiol - cell viability counter screen (AID 1259241); also: nearly all actives have a fitted effect of over 40% in size
Summary of the method: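 Cells were plated and left 24 hr, compounds in DMSO were pinned in, 17beta-estradiol was added to 0.1 nM final, and after 22 hr CellTiter-Fluor reagent was added for 30 min before fluorescence was read.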

[3] = biological target: Androgen receptor (Homo sapiens) (UniProt P10275); assay: qHTS assay to identify small molecule antagonists of the androgen receptor (AR) signaling pathway using the MDA cell line in the presence of 0.5 nM R1881 (AID 1259243); also: nearly all actives have a fitted effect of over 50% in size
Summary of the method: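 MDA-kb2, MMTV-luc (AR/GR elements); 3,000 cells/well; cpd + 0.5 nM R1881 final; 16 hr 37C, 0% CO2; ONE-Glo 30 min RT; luminescence.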

[4] = qHTS assay to identify small molecule phospholipidosis (PLD) inducers (AID 1259344; active = well fitted curve in the direction sought with a large enough effect; an effect the other way counts as inactive or inconclusive)
Summary of the method: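 Accumulated phospholipid, stained red by LipidTOX during 24 h compound treatment of HepG2 cells at 37 C, is quantified from images as pit number and intensity, normalised per cell using Hoechst-stained nuclei.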

[5] = qHTS assay to identify small molecule HDAC inhibitors (AID 1259364);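 also: wild-type HCT-116 cells with endogenous class I/II HDAC activity; top concentration of the series differs between compounds; nearly all actives have a fitted effect of over 45% in size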
Summary of the method: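 HCT-116 (wild type), 1,500 cells/well, overnight; compound 2 hr 37C 5% CO2; HDAC-Glo I/II reagent 30 min RT; luminescence readout.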

[6] = qHTS assay to identify small molecule HDAC inhibitors - cell viability counter screen (AID 1259365); also: series mostly up to about 92 µM; nearly all actives have a fitted effect of over 50% in size
Summary of the method: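 Counter screen in wild-type HCT-116 cells: compounds dissolved in DMSO are pin-transferred onto overnight-plated cells and left 2hr at 37C. ATP-based CellTiter-Glo luminescence then measures viable cells.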

[7] = qHTS assay to identify small molecule agonists of the sonic hedgehog signaling (Shh) pathway - cell viability counter screen (AID 1259366); also: nearly all actives have a fitted effect of over 50% in size
Summary of the method: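 Cells are plated at 2,000 per well and left 4hr at 37C, 5% CO2 before compound addition. After 23hr of treatment, CellTiter-Fluor reagent is added for 1hr at 37C and fluorescence is measured.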

[8] = qHTS assay to identify small molecule antagonists of the sonic hedgehog signaling (Shh) pathway - cell viability counter screen (AID 1259367); also: nearly all actives have a fitted effect of over 55% in size
Summary of the method: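 CellTiter-Fluor signal in conditioned medium-stimulated 3T3 Gli1-Luc cells, 23 hr compound exposure, 37C.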

[9] = qHTS assay to identify small molecule agonists of the sonic hedgehog signaling (Shh) pathway (AID 1259368; calls by dose curve;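 also: NIH/3T3-derived 3T3Gli1-Luc cells carrying a stable Gli1-driven firefly luciferase reporter; series mostly up to about 92 µM; nearly all actives have a fitted effect of over 15% in size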)
Summary of the method: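 Read-out: firefly luciferase luminescence from a Gli1 response element reporter stably integrated in NIH/3T3-derived 3T3Gli1-Luc cells, measured 30 min at room temperature after reagent addition. Compound exposure lasted 24 hr at 37 C, 5% CO2.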

[10] = qHTS assay to identify small molecule antagonists of the sonic hedgehog signaling (Shh) pathway (AID 1259369; calls by dose curve; also: nearly all actives have a fitted effect of over 45% in size)
Summary of the method: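 Luminescence readout: firefly Luc under Gli1 response element in 3T3Gli1-Luc cells (NIH/3T3 clone). Antagonist mode, stimulation by conditioned medium; compound exposure 24hr at 37 C, 5% CO2.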

[11] = biological target: Estrogen receptor beta (Homo sapiens) (UniProt Q92731); assay: qHTS assay to identify small molecule agonists of the estrogen receptor beta (ER-beta) signaling pathway (AID 1259377; active = well fitted activation curve with a large enough effect in the signal ratio in the repeat runs, not every such curve was filed as active; the % refers to the signal ratio)
Summary of the method: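 Agonist mode cell assay in GripTite HEK293T cells expressing an ER-beta fusion that drives beta-lactamase from an Upstream Activator Sequence; 16 hr compound exposure at 37C, then 2 h LiveBLAzer B/G FRET substrate at room temperature, fluorescence read-out.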

[12] = qHTS assay to identify small molecule agonists of the androgen receptor (AR) signaling pathway in the presence of an antagonist - cell viability counter screen (AID 1259379);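 also: MDA-kb2 human breast cancer cells carrying an MMTV luciferase reporter; series mostly up to about 92 µM; nearly all actives have a fitted effect of over 25% in size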
Summary of the method: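 Viability counter screen: CellTiter-Fluor fluorescence, measured in the same wells as the luciferase read-out. MDA-kb2 cells, 3,000/well, with nilutamide at 3.0uM final and compounds at 15 concentrations, 16 hr at 37C, 0% CO2.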

[13] = qHTS assay to identify small molecule agonists of the estrogen receptor beta (ER-beta) signaling pathway - cell viability counter screen (AID 1259380); also: nearly all actives have a fitted effect of over 30% in size
Summary of the method: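 Luminescence read-out (CellTiter-Glo, 30 min, room temp) taken in the same wells as the beta-lactamase reporter assay; ER-beta-UAS-bla HEK293T cells exposed to DMSO-dissolved compounds for 16 hr at 37C in 2% charcoal-stripped FBS medium.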

[14] = biological target: Androgen receptor (Homo sapiens) (UniProt P10275); assay: qHTS assay to identify small molecule agonists of the androgen receptor (AR) signaling pathway in the presence of an antagonist (AID 1259381; calls by dose curve; also: nearly all actives have a fitted effect of over 15% in size)
Summary of the method: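 Luciferase read-out (ONE-Glo, 30min room temperature) in MDA-kb2 MMTV-reporter cells; agonist mode run in presence of AR antagonist nilutamide, 3.0uM final. Compounds tested as 15-point series, 16hr exposure at 37C, 0% CO2.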

[15] = qHTS assay to identify small molecule antagonists of the estrogen receptor beta (ER-beta) signaling pathway - cell viability counter screen (AID 1259382);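 also: HEK293T cells carrying ER-beta-UAS-bla reporter stimulated with estradiol; series mostly up to about 92 µM; nearly all actives have a fitted effect of over 55% in size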
Summary of the method: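 Luminescent ATP read-out (CellTiter-Glo, 30 min, RT) taken in the same wells as the bla reporter assay. HEK293T ER-beta-UAS-bla cells in 2% charcoal-stripped FBS were exposed to compounds with 1nM E2 for 16 hr at 37C.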

[16] = qHTS assay to identify small molecule agonists or antagonists of the thyroid stimulating hormone receptor (TSHR) signaling pathway - wild type cell line counter screen (AID 1259384; calls by dose curve)
Summary of the method: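 Counter screen in untransfected Hek293: compounds (15-point titration, triplicate) plus phosphodiesterase inhibitor Ro20-1724 added after 18 h plating; 30 min RT. Intracellular cAMP via competitive d2/cryptate immunoassay, 1 h incubation.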

[17] = biological target: Estrogen receptor (Homo sapiens) (UniProt P03372); assay: qHTS assay to identify small molecule antagonists of the estrogen receptor alpha (ER-alpha) signaling pathway using the BG1 cell line in the presence of 0.1 nM 17-beta-estradiol (AID 1259244); also: nearly all actives have a fitted effect of over 50% in size
Summary of the method: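 Luminescence after ONE-Glo (30 min, room temperature) measured ERE-luciferase activity in VM7Luc4E2 cells treated 22 h with compound and 0.1 nM final 17beta-estradiol as stimulator.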

[18] = biological target: Estrogen receptor beta (Homo sapiens) (UniProt Q92731); assay: qHTS assay to identify small molecule antagonists of the estrogen receptor beta (ER-beta) signaling pathway (AID 1259378; active = well fitted inhibition curve with a large enough effect in the signal ratio in the repeat runs, not every such curve was filed as active; the % refers to the signal ratio)
Summary of the method: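 Antagonist mode: compounds added to beta-lactamase reporter HEK293T ER-beta-UAS cells stimulated with E2 (1nM final), 16 hr at 37C. LiveBLAzer B/G FRET substrate, 2 hours room temperature, fluorescence read-out.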

[19] = biological target: Estrogen receptor (Homo sapiens) (UniProt P03372); assay: qHTS assay to identify small molecule agonists of the estrogen receptor alpha (ER-alpha) signaling pathway in the presence of an antagonist (AID 1259383; calls by dose curve; also: top concentration of the series differs between compounds; nearly all actives have a fitted effect of over 15% in size)
Summary of the method: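 Luciferase luminescence (ONE-Glo, 30min at room temperature) measured in VM7Luc4E2 cells after 22hr compound exposure at 15 concentrations, with 10.0nM ICI-182,780 final present; cells express endogenous ER-alpha and carry four EREs upstream of luciferase.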

[20] = qHTS assay to identify small molecule antagonists of the androgen receptor (AR) signaling pathway using the MDA cell line in the presence of 0.5 nM R1881 - cell viability counter screen (AID 1259242); also: nearly all actives have a fitted effect of over 45% in size
Summary of the method: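 Live-cell protease fluorescence, CellTiter-Fluor, 30 min at 37C. Cells: MDA-kb2, 3,000/well, preincubated 5 hr. Compounds plus 0.5 nM R1881 final, 16 hr, 37C, 0% CO2.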

Measured: Potency

Estrogen receptor (Homo sapiens), sequence (P03372 whole entry, looked up): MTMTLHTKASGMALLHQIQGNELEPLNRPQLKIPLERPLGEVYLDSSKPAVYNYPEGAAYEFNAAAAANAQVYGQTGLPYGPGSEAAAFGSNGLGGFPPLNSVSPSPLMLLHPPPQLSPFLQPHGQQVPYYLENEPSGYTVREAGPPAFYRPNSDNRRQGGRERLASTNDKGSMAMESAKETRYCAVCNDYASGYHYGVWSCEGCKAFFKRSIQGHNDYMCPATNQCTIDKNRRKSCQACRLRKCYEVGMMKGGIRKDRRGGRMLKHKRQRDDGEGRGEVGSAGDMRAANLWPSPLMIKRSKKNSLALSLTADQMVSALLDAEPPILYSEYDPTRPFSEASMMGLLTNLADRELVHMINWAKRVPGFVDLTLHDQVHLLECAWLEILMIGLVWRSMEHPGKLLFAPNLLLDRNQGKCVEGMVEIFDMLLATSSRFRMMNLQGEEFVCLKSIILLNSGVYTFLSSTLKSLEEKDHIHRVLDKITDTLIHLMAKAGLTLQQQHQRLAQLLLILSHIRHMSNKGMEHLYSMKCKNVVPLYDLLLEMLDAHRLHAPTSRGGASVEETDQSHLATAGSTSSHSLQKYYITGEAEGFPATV
Estrogen receptor beta (Homo sapiens), sequence (Q92731 whole entry, looked up, the tested form may be a part): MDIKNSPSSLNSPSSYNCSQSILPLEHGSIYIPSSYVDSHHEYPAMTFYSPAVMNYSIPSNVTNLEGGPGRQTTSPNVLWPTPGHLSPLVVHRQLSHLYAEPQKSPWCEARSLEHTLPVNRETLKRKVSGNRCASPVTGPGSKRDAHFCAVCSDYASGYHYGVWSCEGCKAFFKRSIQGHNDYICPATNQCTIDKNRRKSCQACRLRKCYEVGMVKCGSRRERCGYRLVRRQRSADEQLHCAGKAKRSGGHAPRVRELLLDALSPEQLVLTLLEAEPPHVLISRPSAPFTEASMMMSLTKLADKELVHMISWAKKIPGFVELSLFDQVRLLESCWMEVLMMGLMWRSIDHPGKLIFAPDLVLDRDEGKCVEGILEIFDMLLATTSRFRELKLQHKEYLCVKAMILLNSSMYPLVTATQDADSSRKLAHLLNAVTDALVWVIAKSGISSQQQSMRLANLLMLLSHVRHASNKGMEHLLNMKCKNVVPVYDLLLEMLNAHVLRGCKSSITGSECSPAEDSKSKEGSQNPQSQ
Androgen receptor (Homo sapiens), sequence (P10275 whole entry, looked up): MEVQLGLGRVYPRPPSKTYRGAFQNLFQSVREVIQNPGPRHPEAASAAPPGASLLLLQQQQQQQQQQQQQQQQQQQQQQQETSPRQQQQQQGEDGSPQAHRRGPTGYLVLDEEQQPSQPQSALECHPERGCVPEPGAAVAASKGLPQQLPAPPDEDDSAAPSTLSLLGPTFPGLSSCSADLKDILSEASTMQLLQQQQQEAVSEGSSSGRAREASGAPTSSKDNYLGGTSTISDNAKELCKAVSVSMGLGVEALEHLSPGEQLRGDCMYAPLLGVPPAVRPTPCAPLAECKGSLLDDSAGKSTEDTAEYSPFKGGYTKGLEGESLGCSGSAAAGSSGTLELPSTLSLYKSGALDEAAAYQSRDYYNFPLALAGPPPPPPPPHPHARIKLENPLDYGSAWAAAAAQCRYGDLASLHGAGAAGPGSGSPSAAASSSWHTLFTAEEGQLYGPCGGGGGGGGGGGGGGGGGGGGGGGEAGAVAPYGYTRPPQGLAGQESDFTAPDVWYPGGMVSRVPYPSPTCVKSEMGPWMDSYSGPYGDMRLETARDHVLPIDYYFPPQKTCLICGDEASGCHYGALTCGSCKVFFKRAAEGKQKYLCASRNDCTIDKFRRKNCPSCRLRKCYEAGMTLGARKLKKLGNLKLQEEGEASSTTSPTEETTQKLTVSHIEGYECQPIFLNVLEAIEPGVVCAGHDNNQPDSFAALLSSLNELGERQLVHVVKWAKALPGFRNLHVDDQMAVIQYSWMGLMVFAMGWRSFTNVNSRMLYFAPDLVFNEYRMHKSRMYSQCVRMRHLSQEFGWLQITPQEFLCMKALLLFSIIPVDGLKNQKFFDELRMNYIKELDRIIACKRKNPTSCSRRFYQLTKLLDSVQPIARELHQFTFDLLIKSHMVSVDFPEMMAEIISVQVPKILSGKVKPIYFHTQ

CN/C(=C\[N+](=O)[O-])NCCSCc1csc(CN(C)C)n1
not listed: [17] | [18] | [19] | [20]
inactive: all other assays above

CC1(C)NC(=O)NC1=O
not listed: [3] | [4] | [11] | [14] | [18] | [19] | [20]
inactive: all other assays above

CCOC(=O)c1ccc(N)cc1
not listed: [3] | [14] | [17] | [19] | [20]
inactive: all other assays above

CCO[Si](CCCN)(OCC)OCC
not listed: [3] | [4] | [11] | [14] | [18] | [20]
inactive: all other assays above

O=S(=O)(O)c1ccccc1
not listed: [3] | [4] | [11] | [14] | [17] | [18] | [19]
inactive: all other assays above

CCCCCCO
not listed: [3] | [4] | [10] | [11] | [14] | [18] | [20]
inactive: all other assays above

O=C(O)c1ccccc1C(=O)O
not listed: [3] | [4] | [10] | [11] | [14] | [18] | [20]
inactive: all other assays above

NC(=S)NNC(N)=S
not listed: [3] | [4] | [11] | [14] | [17] | [18] | [19] | [20]
inactive: all other assays above

COc1ccc(N)c(C)c1
not listed: [3] | [4] | [14] | [19] | [20]
inactive: all other assays above

Cc1ccc2ncccc2c1
not listed: [3] | [4] | [11] | [14] | [18] | [19] | [20]
inactive: all other assays above
